Rows were chosen to be rich in hits. Some 2.3% of all compounds tested hit in one or more screens of this group.
CHT PAM – allosterically activates the human high affinity choline transporter; CHT-expressing cells, membrane potential dye, choline EC20; stronger effect = higher value; LV-AA mutant CHT in HEK293 cells; Q9GZV3; B-score at 10 µM; 310,000 tested, 0.49% active;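 active = initial fluorescence not abnormally high and integrated response B-score, plate-corrected, over 3 SD above library mean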
CHT inh – human CHT choline transport inhibition; Q9GZV3; CHT-expressing cells, membrane potential dye, choline response; stronger effect = lower value; B-score at 10 µM; 310,000 tested, 0.86% active;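 active = B-score over 3 SD under the library average, and starting fluorescence ratio not unusually high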;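 note: choline stimulus applied at its EC90 after an EC20 pre-addition; B-score computed on integrated fluorescence ratio after choline addition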
TMEM16A inh – inhibitors of mouse TMEM16A calcium-activated chloride channel | HEK293 TMEM16A/YFP iodide influx fluorescence, ionomycin | normalized B-score (activity score, 25-100; higher = stronger inhibition) at 10 µM | 310,000 tested, 1.2% active | Q8BHY3;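 active = ratio plate-corrected score three or more library SD toward inhibition, starting fluorescence score within five deviations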;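 note: score derived from kinetic fluorescence span divided by baseline fluorescence per well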
Target sequence (Q8BHY3 whole entry, looked up): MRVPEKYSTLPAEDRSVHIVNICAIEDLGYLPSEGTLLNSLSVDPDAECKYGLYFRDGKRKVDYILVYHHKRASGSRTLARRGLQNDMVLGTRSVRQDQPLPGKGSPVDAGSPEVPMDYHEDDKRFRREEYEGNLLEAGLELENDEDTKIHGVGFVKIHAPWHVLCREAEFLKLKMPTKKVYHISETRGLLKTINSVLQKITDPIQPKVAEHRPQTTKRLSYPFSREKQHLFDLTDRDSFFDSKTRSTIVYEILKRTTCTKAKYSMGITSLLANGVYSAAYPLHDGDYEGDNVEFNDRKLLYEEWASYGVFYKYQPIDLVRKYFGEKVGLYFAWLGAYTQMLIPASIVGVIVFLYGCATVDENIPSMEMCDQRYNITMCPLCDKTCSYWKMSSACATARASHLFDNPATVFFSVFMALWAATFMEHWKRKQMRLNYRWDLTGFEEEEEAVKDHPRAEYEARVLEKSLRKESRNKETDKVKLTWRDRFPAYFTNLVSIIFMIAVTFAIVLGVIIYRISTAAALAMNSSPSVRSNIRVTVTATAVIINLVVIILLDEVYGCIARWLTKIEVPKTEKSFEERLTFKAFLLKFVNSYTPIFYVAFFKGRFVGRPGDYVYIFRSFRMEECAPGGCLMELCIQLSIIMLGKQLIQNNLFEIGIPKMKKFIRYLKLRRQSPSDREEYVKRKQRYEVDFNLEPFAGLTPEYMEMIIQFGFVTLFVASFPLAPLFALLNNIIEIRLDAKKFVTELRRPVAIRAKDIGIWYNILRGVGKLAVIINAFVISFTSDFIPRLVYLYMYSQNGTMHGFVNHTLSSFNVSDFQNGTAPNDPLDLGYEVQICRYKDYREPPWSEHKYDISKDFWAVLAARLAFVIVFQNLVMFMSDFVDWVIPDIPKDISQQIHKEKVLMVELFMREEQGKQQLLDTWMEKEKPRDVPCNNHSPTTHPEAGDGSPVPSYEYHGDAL
TMEM16A act – activates or potentiates the mouse TMEM16A chloride channel; Q8BHY3; HEK293 TMEM16A/YFP-H148Q/I152L, iodide quench fluorescence; stronger effect = lower value; B-score at 10 µM; 340,000 tested, 0.3% active; AID 623877;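 active = fluorescence-ratio B-score plate-corrected deviation score at least 3 library SD below zero, with starting fluorescence score within 5 deviations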;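 note: channel opened by trigger with iodide after compound preincubation; score built on the fluorescence ratio of max minus min over baseline; more negative score means more quench and so TMEM16A activation or potentiation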
CHT inh conf – confirmation of human choline transporter CHT inhibitors | shares compounds with CHT inh | CHT-expressing cells, choline membrane potential dye; LV-to-AA substituted CHT, HEK293 cells | CHT activity remaining % of control (stronger effect = lower value), % at 10 µM | 2,400 tested, 70% active | AID 493221;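 active = choline transporter activity left, mean of duplicates at 10 µM, below buffer-only control mean minus 3 SD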;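 note: depolarization triggered by choline at its EC90 following an EC20 pre-addition; 0% = hemicholinium-3 full block and 100% = buffer-only control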
HEK293 MPD ctr – CHT inhibitor counter-screen hit in parental HEK293 cells; membrane potential ratio readout (active if shifted either direction beyond buffer ±3SD; no single direction) at 10 µM; shares compounds with CHT inh; AID 493222; membrane potential dye, choline response; active = decrease or increase beyond buffer ±3SD; 2,400 tested, 4% active;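 note: parental cells lack the transporter so any hit is non-specific; ratio is peak minus trough fluorescence over baseline after EC90 choline challenge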
Active calls of the source: *; i = inactive; nt = no result shown.

SMILES	CHT PAM	CHT inh	TMEM16A inh	TMEM16A act	CHT inh conf	HEK293 MPD ctr
S=C(NCc1ccccn1)Nc1ccc(Br)cc1Cl	i	-6.4*	i	i	38%*	i
Oc1c(/C=N/c2ccccn2)sc2ccccc12	i	-8.2*	i	i	i	i
O=C(O)c1ccc(N2C(=O)CSC2=S)cc1	i	-6.4*	i	i	69%*	i
Cc1cccc(N2CCN(C(=O)CCCn3c(=O)[nH]c4ccsc4c3=O)CC2C)c1 (configuration not stated)	i	-11*	i	i	19%*	i
CS(=O)(=O)c1nc(-c2ccc(Br)cc2)cc(-c2ccccc2)c1C#N	i	i	i	i	nt	nt
Cc1cccc(NC(=O)CN(C)S(=O)(=O)c2ccc(-c3ccc(=O)[nH]n3)s2)c1C	i	-6.3*	i	i	i	i
CCOC(=O)C1(CCOc2ccccc2)CCN(Cc2cccc(OC)c2)CC1	i	i	i	i	nt	nt
Oc1cccc(C(O)CNCc2ccc(OCc3ccc(Cl)cc3Cl)cc2)c1 (configuration not stated)	i	-5.6*	i	i	69%*	i
CCOC(=O)C1(Cc2cccc(OC)c2)CCN(Cc2ccccc2)CC1	i	i	i	i	nt	nt
CCN(CC(=O)Nc1c(F)cccc1F)C(=O)/C=C/c1ccc2c(c1)OCO2	i	i	i	i	nt	nt
CO[C@H]1C=CO[C@@]2(C)Oc3c(C)c(O)c4c(O)c(c5c(c4c3C2=O)NC2(CCN(CC(C)C)CC2)N=5)=NC(=O)C(C)=CC=C[C@H](C)[C@H](O)[C@@H](C)[C@@H](O)[C@@H](C)[C@H](OC(C)=O)[C@@H]1C	i	i	i	nt	nt	nt
CN(Cc1ccccc1Cl)C(=O)CNC(=O)C12CC3CC(CC(C3)C1)C2	nt	nt	nt	i	nt	nt
CC1CCN(CCNC(=O)CCS(=O)(=O)c2ccc(Br)cc2)CC1	i	-5.3*	i	i	i	i
COc1ccccc1N1CCN(C(=O)COc2ccc(Cl)cc2Br)CC1	i	i	i	i	nt	nt
Fc1ccccc1CCNc1c2c(nc3ncnn13)CCCC2	i	-6.9*	i	i	63%*	i
COc1cc(/C=C2\S/C(=N/S(=O)(=O)Cc3ccccc3)NC2=O)c([N+](=O)[O-])cc1OC	i	-5*	i	i	49%*	i
CCN(CC(=O)NC1CCS(=O)(=O)C1)c1ccc([N+](=O)[O-])cc1C#N (configuration not stated)	nt	nt	nt	i	nt	nt
CCOC(=O)C1=C(CS(=O)(=O)c2ccc(C)cc2)NC(=O)NC1c1cc(OC)c(O)c(OC)c1 (configuration not stated)	i	i	i	i	nt	nt
O=[N+]([O-])c1ccc(Nc2ccccc2)c2nonc12	i	-6*	i	i	47%*	i
CS(=O)(=O)/C(C#N)=C\c1cnc(S(=O)(=O)c2ccccc2)s1	i	i	i	nt	nt	nt
COc1cc(C(=O)NNC(=O)COc2cccc(F)c2)ccc1OCC(=O)N1CCOCC1	nt	nt	nt	i	nt	nt
CCOc1ccccc1NC(=O)COc1coc(CN2CCc3ccccc32)cc1=O	i	i	i	i	nt	nt
O=C(c1cc(S(=O)(=O)N2CCOCC2)c(Cl)cc1Cl)N1CCN(S(=O)(=O)c2cccc(F)c2)CC1	nt	nt	nt	i	nt	nt
O=C(O)C(CCc1ccccc1)N1C(=O)c2ccccc2C1=O (configuration not stated)	nt	nt	nt	i	nt	nt
O=C(NNc1nc(-c2ccccc2)cs1)c1ccccc1	i	-7.8*	i	i	62%*	i
Cc1ccc2c(c1)c(CC(=O)Nc1ccc(C)c(F)c1)c(C(=O)O)n2C	i	-5.4*	i	i	63%*	i
CCN1CCN(S(=O)(=O)c2ccc(Cl)c(C(=O)N(C)Cc3ccc(C(C)(C)C)cc3)c2)CC1	nt	nt	nt	i	nt	nt
CNc1nc(-c2ccc3c(c2)CCN3C(=O)c2cccc(F)c2)cs1	i	-5.2*	i	i	i	i
Cc1ccc(NC(=O)CNC(=O)c2cccc(C)c2)nc1	i	i	i	i	nt	nt

Compound activity: PubChem, Johns Hopkins Ion Channel Center
